# High-throughput results deposited in PubChem by National Center for Advancing Translational Sciences (NCATS).
# The entries come from a sample that favours hits as a whole.
# Pf Dd2 growth = blocks in vitro growth of P. falciparum Dd2; P. falciparum Dd2 growth, SYBR Green, 72 h; Potency, µM (doses to about 28.9 µM), for the others: at the highest dose activity, negative = inhibition, hits mostly inhibitors; hit rate 4.3% among 120,000; AID 1347417; active = well fitted inhibition curve with a large enough effect;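 also: plate controls were DMSO vehicle for no effect and reference drug for full effect; nearly all actives have a fitted effect of over 65% in size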
#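 Readout: SYBR Green fluorescence, 485 nm excitation, 535 nm emission, after ~16 h lysis at 37C. Before that, Dd2-infected red cells (2.5% hematocrit) grew 72 h with compound, 29 uM top final concentration.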
# * hit, by the source's call; i = inactive; [ ] = dose if it differs, or a comment. Potency is read from the fitted curve at half-maximal effect.
SMILES,Pf Dd2 growth
Cc1ccc(CNC(=O)c2cccn2-c2nnc(N3CCCC3)s2)cc1,i
O=C1NCc2ccccc2CC12CCN(Cc1ccc(Br)s1)CC2,-28%
CN(C)C[C@@H]1CN(S(C)(=O)=O)C[C@H]1NC(=O)c1ccccc1C(F)(F)F,-7%
CNC(=O)[C@@H]1C[C@@H](O)CN1C1CCN(C(=O)c2ccc(Cn3nc(C)cc3C)o2)CC1,8%
COc1cc(OC)cc(C(=O)N2CCC(c3n[nH]c(=O)n3Cc3ccc(F)cc3)CC2)c1,i
CN(C)CC1(O)CCCN(Cc2ccc(CCN)cc2)C1 (stereo not drawn),-8%
CCc1nncn1C1CCN(S(=O)(=O)c2ccc(OC)cc2)CC1,i
CCCN(CCC)CCCNC(=O)C1CCN(S(=O)(=O)CC)CC1,61%
CN(C)[C@@H]1CN(C2CCOCC2)CC[C@@H]1CO,38%
COC[C@H]1NC(=O)CC[C@H]1C(=O)Nc1cc(OC)ccc1OC,-18%
O=C(c1cccs1)N1CCCC(n2cc(-c3nc(C4CC4)no3)nn2)C1 (stereo not drawn),i
CC(C)c1ccc(C(O)Cn2ccn3nc(-c4ccc(F)cc4)cc3c2=O)cc1 (stereo not drawn),i
COC[C@H]1CCCN1[C@@H]1[C@H](O)[C@H](CO)O[C@@H]1CNCc1ccc(F)cc1,i
COCCn1cnc2ccc(-c3ccnn3C)nc2c1=O,i
COc1cccc(NC(=O)CSc2nc(-c3ccccc3)nc3c2Cc2cc(Cl)ccc2O3)c1,25%
CCOC(=O)c1c(C)[nH]c(C)c1S(=O)(=O)N1CCCC(C(=O)Nc2cccc(C)n2)C1 (stereo not drawn),-5%
c1ccc(C(c2cccs2)c2c[nH]c3ccccc23)cc1 (stereo not drawn),-20%
O=C(CN1C(=O)NC2(CCCCC2)C1=O)Nc1cc(F)ccc1F,40%
CCOC(=O)C1CCN(c2nc3ccccc3nc2Cl)CC1,i
O=C(CCc1c[nH]c2ccccc12)Nc1cccc(-c2nnc3n2CCCC3)c1,3.2µM*
CCOC(=O)c1ccc(Nc2nc(N)c3cc(OC)c(OC)cc3n2)cc1,1.3µM*
COC(=O)CNC(=O)N1CCC2(CC1)CC(N(Cc1ccc(F)cc1)C1CC1)CCO2 (stereo not drawn),-2%
CCn1cnnc1CC1CCN(C(=O)c2ccc3cc[nH]c3c2)C1 (stereo not drawn),i
O=C(c1ccncc1)N1CCC2(CC1)NCc1ccccc1NC2=O,13%
COc1ccc(C2C=C(c3ccccc3)Nc3nc(NS(=O)(=O)c4ccc(C)cc4)nn32)cc1 (stereo not drawn),20%
SMILES,Pf Dd2 growth
COC1C(=O)N(C2CCN(C(=O)c3ccc(C)nc3)CC2)C12CCOCC2 (stereo not drawn),7%
Cc1ccsc1C(=O)Nc1ccc2c(N3CCCCC3)ncnc2c1,11µM*
CC(C)CCC(=O)N1CCCC1C(=O)Nc1ccccc1Oc1cccnc1 (stereo not drawn),-4%
OC1(CN2CCCCC2)CCN(Cc2cccc(F)c2F)C1 (stereo not drawn),i
COc1cccc(OCCCCn2c(-c3ccc(Cl)cc3)nc3ccccc3c2=O)c1,10µM*
CCN(CC)CCCNC(=O)CN1C(=O)COc2ccc(S(=O)(=O)N3CCC(C)CC3)cc21,6%
CCc1ccccc1CN1CCCC12Cc1ccccc1CNC2=O (stereo not drawn),8.9µM*
Cc1nc(-c2cccc(Cl)c2)n(CC(=O)Nc2cccc(C(C)C)c2)c(=O)c1CCO,5µM*
COc1ccccc1/C=C/CN1CCNC(=O)C1CC(=O)NCc1ccon1 (stereo not drawn),9%
Cc1c(C(C)NC(=O)c2ccc(C#N)nc2)cnn1-c1ccc(F)cc1F (stereo not drawn),-11%
Cc1ccccc1-c1nc2cnccn2c1NCCC(=O)NC1CCCCC1,i
Nc1c(C(=O)Nc2cccc(Br)c2)sc2nc3c(cc12)N1CCC3CC1,i
COc1ccc(C2=NN(CC(=O)NCc3ccccc3Cl)C(=O)CC2)cc1,6%
Cc1cccc(C(=O)N[C@@H](Cc2ccccc2)C(=O)N2CCCOCCNC(=O)CC2)c1,-16%
CCCC(=O)N1Cc2ccccc2CC2(CCCN(CCC)C2)C1 (stereo not drawn),8.9µM*
Cc1noc([C@@H]2CN(C(=O)c3ccc4ccccc4n3)C[C@H]2CO)n1,17%
COc1ccc(C(=O)N2CCCCCCN(C)C(=O)[C@@H]3CCC[C@@H]32)cc1F,-4%
NC(=O)c1ccc(NC(=O)C2CC(=O)N(c3n[nH]c4ccccc34)C2)cc1 (stereo not drawn),6%
COCc1nc2nccc(-c3ccc(OC)cc3F)n2n1,7%
CCC1=C(C(=O)OC)C(c2ccccc2Cl)N2C(CC(=O)NCc3ccco3)=CSC2=N1 (stereo not drawn),i
O=c1c2oc3ccccc3c2n(Cc2ccccc2F)c(=O)n1Cc1ccc2c(c1)OCO2,-7%
COCc1noc([C@@H]2CC(F)(F)CN2C(=O)CCn2cccn2)n1,8%
Cc1ncc2c(n1)C[C@@H]1CC[C@H]2N1S(=O)(=O)c1ccc(F)c(C)c1,-16%
Cc1cnc(C(=O)NC2C[C@H]3CC[C@@H](C2)N3C(=O)CC2CCCCC2)cn1 (stereo partly drawn),-25%
COc1ccc(-n2c(C)nnc2SCc2nc(-c3ccc(OC)c(OC)c3)no2)cc1,-3%
SMILES,Pf Dd2 growth
CCOc1ccc(NC(=O)Cn2nc3n(c2=O)CCCCC3)cc1,27%
O=C(Nc1ccc2c(N3CCCC3)ncnc2c1)c1ccc(Cl)cc1,2.8µM*
CSCCCN1CC(Oc2cccc(C(=O)N3CCCC3)c2)C1,-5%
O=C(NCc1cccnc1)c1ccc(N2CC3CC(C2)[C@H]2CCCC(=O)N2C3)nc1 (stereo partly drawn),-5%
O=C(O)CCCC(=O)N1Cc2ccccc2CC2(CCCCN2Cc2ccncc2)C1 (stereo not drawn),7%
FC(F)(F)c1cc(Nc2cnc3ccc(N4CCOCC4)nn23)ccc1Cl,-17%[44.1 µM]
CN1CC2(CCN(Cc3ccccc3C#N)CC2)CC(c2ccccc2)C1=O (stereo not drawn),i
CC1=C[C@@H](CN2CCN(c3ccccn3)CC2)[C@H](C(C)C)C[C@H]1Cc1nnc(-c2ccc([N+](=O)[O-])cc2)o1,3.5µM*
COc1ccc(Cn2c(C(=O)O)c(CNCc3ccco3)c3ccc(C)cc32)cc1,i
COc1ccc(-c2nnc([C@H]3CCN(Cc4ccc(C(=O)O)cc4)C3)o2)cc1,i
O=C(CCC1CCN(C(=O)c2ccccc2)CC1)Nc1ccc(F)cc1F,-22%
Cc1ccc(/C=C/c2nc3ccccc3[nH]2)cc1,10µM*
CCc1noc(-c2cn(C3CCN(C(=O)c4ccoc4)CC3)nn2)n1,21%
CCCN(CC1CCOC1)C(=O)Nc1ccc(C)cc1 (stereo not drawn),i[5.79 µM]
O=C(c1cc(COc2ccccc2F)[nH]n1)N1CCCC(CN2CCOCC2)C1 (stereo not drawn),-14%
c1ccc(-n2cc(CN3CCN(c4nc5ccccc5o4)CC3)nn2)cc1,-14%
COc1ccc(CCN2CCC(CN(C)C(=O)C3CCCCO3)CC2)cc1 (stereo not drawn),-11%
COCCN1CCCCC(CC(=O)Nc2cc(OC)cc(OC)c2)C1=O (stereo not drawn),-8%
COC[C@@H]1CN(C(=O)c2cc(C)[nH]n2)C[C@H]1c1ccncc1,6%
CCn1ccc(C(=O)N2CCC(N3C(=O)C(OC)C34CCOCC4)CC2)n1 (stereo not drawn),4%
Oc1ccccc1CN1CCNc2cc(Nc3ccccc3)ncc2C1,5µM*
Cn1cc2c3c(cccc31)CN(C(=O)COc1ccc(F)cc1)CC2,-23%
CSc1cccc(NC(=O)COc2cccc(-c3nnc4n3CCCC4)c2)c1,11µM*
